Shown are actives, neighbours in structure and some others; about 2.9% of the full set was active somewhere.
MEKK2mut PB1 HTS = signal of MEK5 binding to mutant human MEKK2 PB1 domain; percent response, % at 10 µM; 290,000 tested, 0.35% active; bead flow cytometry, Alexa488-MEK5 binding to MEKK2 mutant; in the data active = percent response above about 24%, passing the limit was not always enough
ABCB6 inh 2 = inhibitors of human ABC transporter ABCB6 | 360,000 tested, 0.19% active | AID 602162 | K562-ABCB6 porphyrin accumulation, flow cytometry, 1 h; stronger effect = lower value | fluorescence ratio to DMSO, % at 10 µM | Q9NP58;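 active = fluorescence ratio to DMSO below 75%, the collection mean minus 3 SD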;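 also: signal is porphyrin accumulated inside mitochondria; 100% equals median channel fluorescence of DMSO control wells; lower ratio means ABCB6 inhibition with less porphyrin fluorescence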
MEKK3 PB1 HTS = MEKK3-MEK5 PB1 interaction, increase or decrease | Q99759 | bead-based flow cytometry, Alexa488-MEK5 binding to MEKK3; actives lie on both sides; 0 = blocked by unlabeled MEK5, 100 = vehicle | binding response (% of control), % at 10 µM | 290,000 tested, 1.4% active | AID 1529;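 active = binding response more than 3 SD above or below the average of its plate-row segment, actives on both sides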;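 also: Alexa488 bead fluorescence after subtracting the streptavidin-only scavenger bead signal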
Target sequence (Q99759 whole entry, looked up): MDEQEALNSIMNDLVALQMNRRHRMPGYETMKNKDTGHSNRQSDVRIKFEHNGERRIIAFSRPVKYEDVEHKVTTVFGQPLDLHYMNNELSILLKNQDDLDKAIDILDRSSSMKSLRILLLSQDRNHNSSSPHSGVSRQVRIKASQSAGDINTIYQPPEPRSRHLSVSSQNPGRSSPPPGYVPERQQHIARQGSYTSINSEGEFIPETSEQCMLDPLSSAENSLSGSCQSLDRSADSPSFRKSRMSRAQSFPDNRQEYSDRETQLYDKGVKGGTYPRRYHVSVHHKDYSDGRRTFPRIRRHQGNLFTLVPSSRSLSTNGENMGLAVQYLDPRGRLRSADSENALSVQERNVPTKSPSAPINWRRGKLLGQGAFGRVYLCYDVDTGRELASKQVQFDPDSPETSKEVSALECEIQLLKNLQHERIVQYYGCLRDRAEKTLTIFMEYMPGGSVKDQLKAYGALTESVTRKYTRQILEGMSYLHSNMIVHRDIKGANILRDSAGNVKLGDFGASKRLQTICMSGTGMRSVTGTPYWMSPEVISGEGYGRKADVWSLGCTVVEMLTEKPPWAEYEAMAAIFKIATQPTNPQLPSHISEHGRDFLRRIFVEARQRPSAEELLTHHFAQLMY
CRFBP-R2 block = antagonists of CRF-binding protein/CRF-R2 receptor complex; AID 588475; 350,000 tested, 0.59% active; HEK293 CRF-R2/CRF-BP, CRF-induced calcium fluorescence; inhibition, % at 11.8 µM;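 active = inhibition of the ligand-induced calcium signal above about 50% at the single tested concentration, limit read from the data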
MEKK2wt PB1 HTS = raises or lowers MEK5 binding to wildtype human MEKK2 PB1 domain. Q9Y2U5. 290,000 tested, 1.1% active. bead flow cytometry, Alexa488-MEK5 binding to MEKK2 WT; actives lie on both sides. binding response (% of control), % at 10 µM; in the data active = binding response below about 67% or above about 130%
CRFBP-R2 agonist = agonists of human CRF-binding protein/CRF-R2 receptor complex | 350,000 tested, 0.46% active | HEK293 CRF-R2/CRF-BP, calcium dye fluorescence (FLIPR); percent of saturating CRF peptide response | activation, % at 13.2 µM;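 active = activation of at least 50%, plus an integration ratio under a set limit after plate pattern correction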;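 also: plate controls were neutral control wells without compound for no effect and CRF at EC100 for full effect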
MEKK2wt confirm = raises or lowers MEK5 binding to wildtype human MEKK2, retest. shares compounds with MEKK3 PB1 HTS. bead flow cytometry, Alexa488-MEK5 binding to MEKK2 WT; actives lie on both sides. binding response (% of control), % at 10 µM. 5,900 tested, 2.4% active; in the data active = binding response below about 16% or above about 210%; inactive = in between
MEKK2mut-MEK5 = signal of MEK5 binding to mutant human MEKK2, retest | shares compounds with MEKK3 PB1 HTS | bead flow cytometry, Alexa488-MEK5 binding to MEKK2 mutant | percent response, % at 10 µM | 5,900 tested, 2% active | AID 1893; in the data active = percent response mostly above about 71%, no sharp cut-off; inactive = mostly below about 38%;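 also: higher means compound restores mutant binding toward wildtype level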
MEKK3-MEK5 inh = MEKK3-MEK5 PB1 inhibition, single concentration confirmation; 5,900 tested, 1.8% active; shares compounds with MEKK3 PB1 HTS; binding response (% of control), % at 10 µM; bead flow cytometry, Alexa488-MEK5 binding to MEKK3; stronger effect = lower value;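 active = binding response below 72% of control, or above a set upper limit, though filed actives all read lower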;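 also: 100% = DMSO only wells and 0% = binding blocked by excess unlabeled MEK5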
An asterisk follows results filed as active; x = no result given; [ ] = another dose, or the depositor's remark.

SMILES	MEKK2mut PB1 HTS	ABCB6 inh 2	MEKK3 PB1 HTS	CRFBP-R2 block	MEKK2wt PB1 HTS	CRFBP-R2 agonist	MEKK2wt confirm	MEKK2mut-MEK5	MEKK3-MEK5 inh
COC(=O)c1c(-c2ccc(C(C)(C)C)cc2)csc1NC(=O)C1C2CCC(O2)C1C(=O)O (stereo not given)	-1	104	75*[inhibitor]	12	92	2	99	-1	105
O=C(NCCCN1CCOCC1)c1ccccc1N1C(=O)[C@@H]2Cc3c([nH]c4ccccc34)C(c3cccc(Cl)c3)N2C1=O (stereo not given in full)	7	99	104	-23	117	14	x	x	x
CCOC(=O)N1CCc2cc(OC)c(OC)c3c2c1cc1cc(OC)c(OC)cc13	x	94	x	3	x	0	x	x	x
O=C(NNS(=O)(=O)c1ccccc1)c1cccs1	18	104	104	-4	104	1	x	x	x
CCCN(CCC)C(=O)c1ccc2c(c1)N(CC)C(=O)c1ccccc1S2(=O)=O	3	100	107	17	111	-2	x	x	x
Cc1nc2ccccc2nc(=O)c1NNc1ccccc1	-2	104	51*[inhibitor]	1	80	-1	91	-7	94
COc1ccc(C(=O)NCCC2=CCCCC2)cc1	1	99	131*	-6	107	-5	100	-9	97
CCCn1cc(SCC(=O)NC2CCCC2)c2ccccc21	3	95	101	-13	103	-1	x	x	x
COc1ccc(CNC[C@@H](CCCCN(C)Cc2ccc(OC)cc2)N2C[C@H](c3ccccc3)N(CCc3ccc(Cl)c(Cl)c3)C(=O)C2=O)cc1	94*	110	111	-12	236*	-1	240*	100*	92
O=C(/C=C\c1cn(-c2ccccc2)nc1-c1ccccc1)Nc1nccs1	0	97	140*	8	104	-2	104	2	104
Cn1c(C(=O)NCCCN2CCc3ccccc3C2)cc2c(=O)n(C)c3ccccc3c21	16	107	104	-12	143*	0	122	12	101
CC(=O)Nc1ccc(N2C(=O)CSC2c2ccc(F)cc2)cc1 (stereo not given)	-4	100	81*[inhibitor]	0	80	2	99	0	100
CC(C)(C)NC(=O)COc1ccc(CNCc2cccs2)cc1	-27	95	2.0*[inhibitor]	16	-1.0*[inhibitor]	0	109	9	102
Cc1cc(C)cc(CC(=O)N2CCC2(C)C(=O)NS(=O)(=O)c2ccc(C(C)(C)C)cc2)c1 (stereo not given)	x	94	x	x	x	x	x	x	x
O=C1C(Cl)=C(Nc2ccccc2O)C(=O)N1c1ccccc1	-4	122	98	7	97	3	x	x	x
O=C(Nc1nccs1)c1cc(-c2ccncc2)nc2ccccc12	0	104	107	-14	100	1	x	x	x
O=C(NCCc1ccccc1)c1cccc([N+](=O)[O-])c1	0	100	130*	11	107	0	101	4	102
Cc1noc(C)c1COC(=O)c1cccc(S(=O)(=O)N2CCOCC2)c1	x	101	x	3	x	0	x	x	x
CCn1nc(C)c(NS(=O)(=O)c2ccc(C)cc2)c1C	2	93	73*[inhibitor]	-10	88	0	104	7	107
NC(=O)c1cc2ccccc2oc1=NCc1ccccc1	-1	196	99	-31	94	2	x	x	x
CN(C)c1nc(N(C)C)c2cnn(C)c2n1	x	101	x	13	x	0	x	x	x
OC(CN1CCC(Cc2ccccc2)CC1)c1ccccc1 (stereo not given)	13	98	106	-7	111	5	x	x	x
O=C(CCS(=O)(=O)c1ccc(Cl)cc1)Nc1nc(-c2ccncc2)cs1	-14	100	96	-24	96	1	x	x	x
CSc1cccc(NC(=S)NN(C)C)c1	-34	101	68*[inhibitor]	2	60*[inhibitor]	-1	114	4	106
CCN(CC)CCN(C(=O)c1ccc(C(=O)c2ccccc2)cc1)c1nc2ccc(OC)cc2s1	37*	99	113	-9	172*	3	163	31	105
SMILES	MEKK2mut PB1 HTS	ABCB6 inh 2	MEKK3 PB1 HTS	CRFBP-R2 block	MEKK2wt PB1 HTS	CRFBP-R2 agonist	MEKK2wt confirm	MEKK2mut-MEK5	MEKK3-MEK5 inh
Cc1cc(N2CCC(C)CC2)c(F)cc1[N+](=O)[O-]	3	101	105	-7	107	-1	x	x	x
CC(C)n1c(SCC(=O)N2c3ccccc3Sc3ccccc32)nc2c1c(=O)n(C)c(=O)n2C	-21	96	1.0*[inhibitor]	21	-3.0*[inhibitor]	1	99	-3	104
CC(=O)NC12CC3CC(C1)CC(C(=O)N(C)CC(=O)Nc1cccc(F)c1)(C3)C2	x	98	x	3	x	1	x	x	x
COc1cccc(-c2cccc(NC(=O)C3CCN(Cc4ccc(C)o4)CC3)c2)c1	3	95	103	-5	102	2	x	x	x
Cc1ccc(S(=O)(=O)/N=C2/NC(=O)/C(=C/c3cccnc3)S2)cc1	6	110	105	26	104	1	x	x	x
CCc1cc(C(=O)N(C)CC(=O)N(CC(C)C)c2c(N)n(CC(C)C)c(=O)[nH]c2=O)sc1C	-4	101	98	-2	93	-1	x	x	x
COCCCNCCCCSc1ccc(Cl)cc1	-1	102	52*[inhibitor]	3	93	-1	104	4	101
COC(=O)CNC(=S)NC(=O)c1ccc(C(C)(C)C)cc1	-2	95	100	-17	97	0	x	x	x
CCCCCCN=CC1=C(O)CC(C)(C)CC1=O	-32	90	0.0*[inhibitor]	11	0.0*[inhibitor]	-1	99	-3	93
N#Cc1ccc(NC(=O)CNc2cc(S(=O)(=O)N3CCOCC3)ccc2NCC2CCCO2)cc1 (stereo not given)	-18	105	5.0*[inhibitor]	6	7.0*[inhibitor]	3	104	2	107
Cc1ccc(C)c(NC(=O)CCn2nc(C)cc2C)c1	7	91	104	-1	103	-1	x	x	x
CN(Cc1ccc(F)cc1)C(=O)C(c1ccccc1)c1ccccc1	-6	93	97	8	91	-1	x	x	x
CC(=O)Nc1ccc(S(=O)(=O)N(C)CC(=O)OC2CCCCC2=O)cc1 (stereo not given)	x	96	x	25	x	-3	x	x	x

Screening results as filed in PubChem BioAssay.
